Source: PubChem (National Center for Advancing Translational Sciences (NCATS))
Most compounds without a hit are left out; they make up all but 9.5% or so of the library.
HPGD block: HPGD (human) dehydrogenase inhibition. P15428. purified HPGD, NADH fluorescence kinetic, PGE2 substrate. 4.3% of 150,000 active. Potency, µM, inactives show at the highest dose activity change, negative = inhibition, hits mostly inhibitors; active = well fitted inhibition curve with a large enough effect, not every such curve was filed as active; inconclusive = small, poorly fitted or top-dose-only effect, or another doubt; inactive = no such curve, though single readings can be large or run the other way
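20 nM HPGD preincubated 15 min at room temperature with compound in 50 mM Tris-HCl pH 8, 0.01% Tween 20. Started with 1 mM NAD+ and 30 uM prostaglandin E2; NADH fluorescence (360/450 nm) read 5 times over 30-s intervals, last minus first.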
NPSR antagonist: blocks cAMP signaling of the human neuropeptide S receptor; Q6W5P4; CHO-NPSR cells, cAMP TR-FRET, antagonist mode; Potency, µM (highest dose often 38.3 µM), for inactives: at the top dose activity change, negative = inhibition, usual class: inhibitors; 1% of 220,000 active; note: nearly all actives have a fitted effect of over 50% in size
Target sequence (Q6W5P4 whole entry, looked up): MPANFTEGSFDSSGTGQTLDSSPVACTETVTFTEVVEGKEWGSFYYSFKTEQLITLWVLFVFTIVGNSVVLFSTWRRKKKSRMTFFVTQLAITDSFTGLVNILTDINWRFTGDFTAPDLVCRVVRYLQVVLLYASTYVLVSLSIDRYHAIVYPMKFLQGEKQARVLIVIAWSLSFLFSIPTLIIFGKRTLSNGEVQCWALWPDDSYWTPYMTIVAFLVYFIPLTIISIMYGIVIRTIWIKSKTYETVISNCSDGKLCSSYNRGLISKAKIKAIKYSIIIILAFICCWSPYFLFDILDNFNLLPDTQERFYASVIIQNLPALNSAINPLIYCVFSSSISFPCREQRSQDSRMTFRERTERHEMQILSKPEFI
Tau fibril ThT: tau fibrillization inhibition (ThT binding); P10636; Potency, µM (top dose mostly 57.4 µM), for inactives: top-dose activity, negative = inhibition, actives largely listed as inhibitors; recombinant tau K18 P301L, heparin-induced fibrillization, ThT fluorescence; AID 1460; 2.1% of 270,000 active; note: nearly all actives have a fitted effect of over 55% in size
Target sequence (P10636 561-689 P618L limits assumed): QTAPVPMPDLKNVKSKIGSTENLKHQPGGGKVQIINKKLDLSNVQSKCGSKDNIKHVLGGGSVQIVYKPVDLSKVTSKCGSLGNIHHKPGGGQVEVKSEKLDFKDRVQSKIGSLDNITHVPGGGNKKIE
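Using a mix of unlabeled (15 uM) and Alexa 594-labeled (0.24 uM) tau K18 P301L, heparin-triggered fibrillization over 6 hr at 37 C was scored by ThT fluorescence.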
Tau fibril FP: tau fibrillization inhibition (FP); 0.39% of 280,000 active; P10636; K18 P301L tau heparin fibrillization, Alexa594 FP, 6 h; AID 1468; Potency, µM (doses to about 57.7 µM), for the others: at the top dose activity, negative = inhibition, most hits filed as inhibitors; note: nearly all actives have a fitted effect of over 55% in size
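Steps: dispense K18 P301L tau (15 uM plus 0.24 uM Alexa 594 tracer, final) in pH 7 sodium acetate; add compound; add heparin (20 uM final); incubate 6 hr, 37 C; add ThT (30 uM final); after 1 hr ambient, read FP.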
Tau fluor counter: counter-screen for tau fibril formation inhibitors; Potency, µM (titrated, usually from 57.7 µM), for the others: at the highest dose activity change, negative = decrease; tau K18 P301L (four-repeat tau fragment) Alexa594 fluorescence, heparin fibrillization; 0.93% of 280,000 active; AID 1463; note: nearly all actives have a fitted effect of over 55% in size
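Human K18 P301L tau (15 uM unlabeled plus 0.24 uM Alexa 594-labeled, final) in 100 mM sodium acetate pH 7 was mixed with compound and 20 uM heparin and incubated 6 hr at 37 C.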
ALDH1A1 block: inhibitors of human aldehyde dehydrogenase 1A1. P00352. Purified ALDH1A1, NADH fluorescence, propionaldehyde substrate. Potency, µM (titrated, usually from 75.3 µM), without a hit: top-dose activity, negative = inhibition, hits mostly inhibitors. 7.3% of 220,000 active. AID 1030; active = well fitted inhibition curve with a large enough effect, not every such curve was filed as active; inconclusive = small, poorly fitted or top-dose-only effect, or another doubt; inactive = no such curve, though single readings can be large or run the other way;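 note: plate controls were no enzyme wells and a reference inhibitor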
An asterisk follows results filed as active; ? = inconclusive; · = no result given; [ ] = remark or other dose. Unless noted, calls come from the whole dose curve; as a rule, active = well fitted curve in the direction sought with a large enough effect; inconclusive = small, poorly fitted or top-dose-only effect, or another doubt; inactive = no such curve, though single readings can be large; an effect the other way counts as inactive or inconclusive. Unless noted, % is set by controls: 0 for no effect and ±100 for the full control effect; potency is the fitted concentration of half-maximal effect.

SMILES	HPGD block	NPSR antagonist	Tau fibril ThT	Tau fibril FP	Tau fluor counter	ALDH1A1 block
CCOC(=O)c1c(NC(=O)CN2CCOCC2)sc2c1CC(C)(C)OC2	-16%	6%[7.67 µM]	1%	5%	4%	14µM*
Cc1cccc(OCCCC(=O)Nc2ccc(N(C)C)cc2)c1	0%	-11%	13µM*	16%	-23%	?
C=CCSc1n[nH]c(-c2ccc(OC)cc2)n1	14µM*	-21%[46.1 µM]	4%	-1%	-4%	?
CN(C)S(=O)(=O)c1ccc2c(c1)N(CC(=O)N1CCN(c3cccc(Cl)c3)CC1)CCS2	·	·	3%	14%	-22%	·
CC1CCCN(c2cc(N(C)CCO)c([N+](=O)[O-])c3nonc23)C1 (centres undefined)	·	-10%	?	8%	-2%	?
COc1ccc(CC(=O)NNc2ncnc3c2cnn3Cc2ccccc2)cc1OC	·	-25%	-10%	1%	-5%	10µM*
O=C(Nc1ccc(N2CCOCC2)c(S(=O)(=O)Nc2ccc(Cl)cc2)c1)c1cnccn1	·	53%	?	?	?	2µM*
CN(C)c1ccc(-n2cc3c(=O)n(C)c(=O)n(C)c3c2)cc1	?	-16%[46.1 µM]	2.8µM*	3%	-20%	?
COc1ccccc1N1CCN(CCCNC(=O)Nc2ccccc2C)CC1	1%	4%[46.1 µM]	-5%	6%	-3%	7%
S=C(NCc1cccs1)Nc1cc(Cl)cc(Cl)c1	·	?	-2%	18µM*	?	?
CC(C)(C)C1CCc2c(sc(NC(=O)c3noc4c3CCCC4)c2C#N)C1 (centres undefined)	·	·	?	-7%	-14%	·
Cn1c(CSc2nnc(SCc3ccccc3)s2)nc2ccccc21	-26%	-27%[46.1 µM]	?	-4%	-17%	25µM*
Cc1ccc(Cl)cc1N1CCN(Cc2cc3c(cc2O)CCC3)CC1	-3%	10µM*	-16%	8%	-13%	-4%
COc1cccc(-n2nnc3c(=O)n(CC(=O)N4CCC(Cc5ccccc5)CC4)cnc32)c1	-25%	-8%[46.1 µM]	0%	2%	-22%	2µM*
CC1CCC/C(=C\Nc2ccc(O)cc2)C1=O (centres undefined)	?	-4%[46.1 µM]	18µM*	?	?	8.9µM*
C[C@H]1Cc2c(COc3ccccc3)nc3c(c2CO1)CN(S(=O)(=O)c1ccc2c(c1)OCCN2C)CC3	-10%	·	4%[11.5 µM]	10%[11.6 µM]	-3%[11.6 µM]	-15%[13.5 µM]
O=C(c1cc(-c2ccccc2)on1)N1CCCC1	?	-2%[46.1 µM]	-1%	2%	0%	-1%
CCc1cc(=O)oc2cc(C)cc(O)c12	28µM*	11%[46.1 µM]	-3%	3%	-9%	4.5µM*
CCOc1ccccc1C(=O)NC1CC2CCCC(C1)N2C1CC1 (centres undefined)	-5%	16%[46.1 µM]	-5%	5%	3%	-7%
O=C(CNC1CCCCCC1)c1cccs1	?	18%	-3%	-3%	-1%	6µM*
COc1ccccc1CNC(=O)c1cnc(N(C)C)nc1	·	·	3%	1%	8%	·
CCOC(=O)c1sc(NC(=O)CCN2CCCCCC2)c(C(=O)OCC)c1C	·	-10%	-15%	9%	7%	2.5µM*
Cc1ccccc1Nc1nnc(SCC2CCCCO2)s1 (centres undefined)	-19%	1%	-7%	2%	-2%	0%
CNC(=O)c1cccnc1Nc1cccc(C(F)(F)F)c1	-3%	10%	-9%	-2%	-19%	2%
COc1cccc(Nc2ncc3nc(CCc4ccccc4)c(=O)n(C[C@H]4CCCO4)c3n2)c1	?	·	·	·	·	25µM*
SMILES	HPGD block	NPSR antagonist	Tau fibril ThT	Tau fibril FP	Tau fluor counter	ALDH1A1 block
Cc1c(NC(=O)c2ccc(COc3ccc4ccccc4c3)o2)c(=O)n(-c2ccccc2)n1C	35µM*	0%[46.1 µM]	-17%	5%	-1%	?
CN(C(=O)CSc1nc2ccccc2n1Cc1cccc(C(F)(F)F)c1)c1ccccc1	·	·	?	6%	-13%	·
O=C(CNC(=O)c1ccc(F)cc1)N/N=C/c1ccc(O)c([N+](=O)[O-])c1	25µM*	-17%	?	7%	-5%	?
Cc1ccc([C@@]2(C)CC/C(=N/N=C3\CC[C@](C)(c4ccc(C)c(C)c4)c4cc(C)c(C)cc43)c3cc(C)c(C)cc32)cc1C	-9%	·	·	·	·	-3%[13.5 µM]
CC(=O)c1ccc(NC(=S)Nc2ccn(Cc3ccc(Br)cc3)n2)cc1	·	-22%	10%	?	10µM*[quencher]	?
COc1ccc2nc(N=Nc3c(O)ccc4ccccc34)sc2c1	-1%	4%	2.8µM*	-4%	?	-5%
Cc1ccn2c(C(=O)N/N=C\c3cccs3)c(C)nc2c1	-19%	-18%[46.1 µM]	-23%	5%	-3%	?
CC(=O)C1=C(O)C(=O)N(CCC(=O)O)C1c1ccccc1[N+](=O)[O-] (centres undefined)	·	7%	-1%	4%	-2%	?
CCc1ccc(NC(=O)C(=O)NCC(c2cccnc2)N2CCOCC2)cc1 (centres undefined)	·	·	?	-6%	-16%	·
CCOc1ccc(N(Cc2cc3ccc(C)cc3[nH]c2=O)C(=O)COC)cc1	-13%	-14%[46.1 µM]	-14%	-5%	-8%	18µM*
CC(=O)C1=C(C)NC(SCC(=O)c2ccc(F)cc2)=C(C#N)C1CC(C)C (centres undefined)	22µM*	-42%	6%	1%	-7%	11%
Cc1cc(C)c(COc2ccc(/C=N/n3c(C)n[nH]c3=S)cc2)c(C)c1	10µM*	-36%	?	8%	-28%	?
CC(C)c1ccc(C(=O)N2CCCN(C(=O)c3ccc(C(C)C)cc3)CC2)cc1	-5%	21%	-13%	2%	3%	7.9µM*
Cc1ccc(C2OCC3(CO)COC(c4ccc(C)cc4)N23)cc1 (centres undefined)	-11%	-17%[46.1 µM]	-1%	-1%	-16%	4.5µM*
COC(=O)C1=C(C(=O)OC)[C@@H]2Nc3ccccc3[C@@]23C[C@@H](C(=O)OC)N(S(=O)(=O)c2ccc(C#N)cc2)C3=N1	-11%	·	-2%[11.5 µM]	0%[11.6 µM]	-6%[11.6 µM]	?
Cc1cn([C@H]2C[C@H](N=[N+]=[N-])[C@H](CO)O2)c(=O)[nH]c1=O	-16%	·	·	·	·	4%[13.5 µM]
COC(=O)c1ccccc1NC(=O)CSc1nnc(-c2cccnc2)n1C	-12%	8%[46.1 µM]	0%	6%	3%	5%
COc1ccc2nc(NC(=O)Nc3cccc4ccccc34)sc2c1	·	-2%	-15%	-11%	?	?
COc1ccc(-c2cc(-c3ccccc3)nc(SCC(=O)Nc3nccs3)c2C#N)cc1	·	?	-1%	?	-27%	?
